Screens deposited in PubChem BioAssay by National Center for Advancing Translational Sciences (NCATS).
Only some compounds are listed: those with a hit (about 18% of all), similar ones and a draw of the others.
TDP1 cell noCPT – qHTS for Inhibitors of human tyrosyl-DNA phosphodiesterase 1 (TDP1): qHTS in cells in absence of CPT; DT40 Tdp1-/- hTDP1 cells, no CPT, ATP luminescence, 48 h; AID 686978, 2013; 420,000 compounds, 15% hits; Potency, µM (highest dose often 46.2 µM), inactives show top-dose activity change, negative = growth inhibition, most hits filed as inhibitors; also: potency is read from the fitted curve at half-maximal effect; nearly all actives have a fitted effect of over 55% in size
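Readout: luminescence from CellTiter-Glo after 30 min in the dark at RT. Cells: DT40 Tdp1-/- with stable hTDP1, 400/well. Exposure: compounds alone, ≥48 hr, 37 °C.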
RORg inh – qHTS for inhibitors of ROR gamma transcriptional activity | Nuclear receptor ROR-gamma (Mus musculus), P51450 | Drosophila S2 Gal4-RORgamma UAS-luciferase reporter, 20 h | Potency, µM (top dose mostly 53.6 µM), inactives show at the top dose activity change, negative = inhibition, actives largely listed as inhibitors | 310,000 compounds, 5.4% hits; also: potency is read from the fitted curve at half-maximal effect; nearly all actives have a fitted effect of over 60% in size
Target sequence (P51450 whole entry, looked up, the tested form may be a part): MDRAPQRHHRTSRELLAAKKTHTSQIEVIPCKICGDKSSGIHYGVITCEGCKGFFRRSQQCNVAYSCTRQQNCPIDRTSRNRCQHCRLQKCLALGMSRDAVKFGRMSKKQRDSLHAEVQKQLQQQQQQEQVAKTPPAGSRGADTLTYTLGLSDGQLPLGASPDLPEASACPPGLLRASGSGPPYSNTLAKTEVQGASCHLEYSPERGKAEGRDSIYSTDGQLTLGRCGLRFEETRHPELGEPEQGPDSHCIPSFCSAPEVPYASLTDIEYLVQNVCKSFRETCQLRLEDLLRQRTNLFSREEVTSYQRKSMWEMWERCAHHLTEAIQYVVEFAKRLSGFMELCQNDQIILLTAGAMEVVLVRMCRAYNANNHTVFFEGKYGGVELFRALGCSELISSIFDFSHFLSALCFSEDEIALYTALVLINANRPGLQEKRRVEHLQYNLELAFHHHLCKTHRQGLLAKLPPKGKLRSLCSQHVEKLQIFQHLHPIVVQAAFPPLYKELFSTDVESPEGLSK
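A Gal4/UAS one-hybrid system in insect cells: metallothionein-promoter Gal4–ROR gamma fusion plus Photinus luciferase reporter. Copper sulfate 700 uM final, 20 hr ambient incubation, luminescent detection after 10 min with reagent.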
LDHA block – qHTS assay for inhibitors of human lactate dehydrogenase; purified LDHA, NADH/diaphorase-resazurin fluorescence; stronger effect = lower value; activity change, % (values are at about 110 or 230 µM); 480,000 compounds, 0.15% hits; in the data active = activity change below about -30%; inconclusive = mostly about -25% to -30%;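 also: plate controls were DMSO wells for no effect and wells without enzyme for full effect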
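LDH5 2 nM; NADH 0.06 mM, pyruvate 0.2 mM; 200 mM Tris pH 7.4, EDTA, Tween-20; 5 min RT. Detection: diaphorase 0.133 mg/mL + resazurin 37 µM, fluorescence ex540/em590 at 0 and 20 min; normalized to enzyme-free and DMSO wells.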
VP16 counter – VP16 counterscreen qHTS for inhibitors of ROR gamma transcriptional activity. Drosophila S2 Gal4-VP16 UAS-luciferase, luminescence, 20 h. Potency, µM (highest dose often 53.6 µM), without a hit: at the top dose activity, negative = inhibition, usual class: inhibitors. 310,000 compounds, 3.5% hits;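 also: Gal4-VP16 expression switched on by copper sulfate through the metallothionein promoter; potency is read from the fitted curve at half-maximal effect; nearly all actives have a fitted effect of over 50% in size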
IL1B secr inh – qHTS for Inhibitors of Inflammasome Signaling: IL-1-beta AlphaLISA Primary Screen. THP-1 LPS/ATP IL-1B secretion, AlphaLISA, 16 h; stronger effect = lower value. activity change, % at 57.5 µM. 360,000 compounds, 4.7% hits. AID 743279, 2014; in the data active = activity change below about -50%; inconclusive = mostly about -30% to -49%
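THP-1 cells pretreated 1 hr with compounds (up to 57.5 uM final), then stimulated with LPS (250 ng/mL final) plus ATP (1.25 mM final); secreted IL-1B measured by AlphaLISA after 16 hr, decreased signal indicating inhibition.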
DT40 TDP1 CPT – qHTS for Inhibitors of human tyrosyl-DNA phosphodiesterase 1 (TDP1): qHTS in cells in presence of CPT. Potency, µM (titrated, usually from 46.2 µM), for inactives: top-dose activity change, negative = growth inhibition, hits mostly inhibitors. chicken DT40 Tdp1-/-;hTDP1 cells + 20 nM CPT, ATP luminescence, 48 h. 420,000 compounds, 12% hits; also: potency is read from the fitted curve at half-maximal effect; nearly all actives have a fitted effect of over 55% in size
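Chicken DT40 Tdp1-/- cells complemented with human TDP1, 400 cells/well, exposed to compounds plus 20 nM camptothecin for at least 48 h at 37 C; viability read as ATP content by CellTiter-Glo luminescence.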
Active calls of the source: *; u = inconclusive; x = not tested or not shown; ! = not confirmed by another sample. Unless noted, calls follow the shape of the dose curve; as a rule, active = well fitted curve in the direction sought with a large enough effect; inconclusive = small, poorly fitted or top-dose-only effect, or another doubt; inactive = no such curve, though single readings can be large; an effect the other way counts as inactive or inconclusive. Unless noted, % is scaled to controls: 0 for no effect and ±100 for the full control effect.

SMILES	TDP1 cell noCPT	RORg inh	LDHA block	VP16 counter	IL1B secr inh	DT40 TDP1 CPT
COc1ccc(NC(=S)NN(C)C(=S)Nc2ccc(OC)cc2)cc1	u	7.94µM*	-1.8	u	29.5	u
COc1ccc(-c2noc(CN(C)S(=O)(=O)c3ccccc3)n2)cc1OC	u	x	-5.9	x	-10.0	16.4µM*
O=C(CCS(=O)(=O)c1ccccc1)Nc1ncc([N+](=O)[O-])s1	10.3µM*	u	-4.7	u	-76.4*	8.2µM*
O=C(Nc1ccccc1)N(Cc1cccs1)C1CCCC1	u	1.1%	0.9	-1.1%	-1.4	u
CCc1cc(=O)n(CC(=O)Nc2ccc(C(=O)OC)cc2)c(-c2ccccc2)n1	x	x	8.1	x	x	x
Cc1cccc(Nc2ncnc3onc(-c4ccc(F)cc4)c23)c1C	u	-12.8%	2.3	-4.7%	11.8	u
Cc1ccsc1/C=N\NC(=O)c1cc(C(C)(C)C)[nH]n1	u	10µM*	-2.1	20µM*	-11.6	-24.4%
Cc1cc(NC(=O)CCC(=O)N(Cc2ccccc2)C(C(=O)NC2CCCC2)c2ccco2)no1 (stereo not drawn)	u	-3.8%	-3.5	-3.2%	-10.9	-17.2%
S=C(NCc1ccccc1)Nc1ccc2ccccc2c1	2.1%	3.98µM*	0.3	11.2µM*	-76.1*	9.7%
COc1ccc(CNC(C)C23CC4CC(CC(C4)C2)C3)c(OC)c1OC (stereo not drawn)	14.6µM*	0.0%	-8.9	5.8%	u	u
Cc1c(C(=O)Nc2nc3ccccc3[nH]2)oc2ccccc12	23.1µM*	0.891µM*	-5.0	5.01µM*	16.7	20.6µM*
CCn1c(-c2cccnc2)n[nH]c1=S	-6.8%	u	-1.6	-9.9%	2.5	-1.3%
Cc1cc(C(=O)NC2CCCc3c2cnn3-c2cccc(C)c2C)n(C)n1 (stereo not drawn)	0.206µM*	u	0.8	2.24µM*	13.8	0.146µM*
CSc1ccc(/C=C2\C=Cc3cc([N+](=O)[O-])ccc32)cc1	15.8µM*	x	5.0	x	x	11.2µM*
COc1ccccc1OC(C)C(=O)c1ccc(C)cc1 (stereo not drawn)	x	x	11.7	x	x	x
Cc1cc2c(n1-c1ccc(C(=O)NCc3cccc(Br)c3)cc1)CCC(C)C2 (stereo not drawn)	14.6µM*	x	15.3	x	x	u
O=C(c1cccc(F)c1)N1CCN(c2cc(N3CCCCC3)c(F)cc2[N+](=O)[O-])CC1	18.4µM*	u	-7.5	u	-74.4*	18.4µM*
CCOc1ccc(-n2cnc3sc4c(c3c2=O)CCCC4)cc1	u	20.0%	5.8	8.3%	-63.3*	u
COc1ccc(C(=O)/C=C/c2ccccc2)cc1OC	x	x	5.6	x	x	x
CC1(C)CC(=O)c2cc3c(N)c(C#N)sc3nc2C1	x	x	-12.5	x	x	x
N#Cc1ccsc1NC(=O)CN1CCN(c2ccccc2O)CC1	7.3%	-8.4%	-5.0	-2.0%	12.3	9.7%
CN(C(=O)c1ccc(Cl)cc1)c1nc2ccccc2o1	x	x	-0.3	x	x	x
CCOC(=O)C1(CCOc2ccccc2)CCN(Cc2nccn2CC)CC1	u	5.01µM*	0.9	u	-4.0	u
NS(=O)(=O)c1ccc(CCNC(=O)C(=O)NCC2OCCN2S(=O)(=O)c2ccc(Cl)cc2)cc1 (stereo not drawn)	u	30.3%	0.8	15.8µM*	53.6	23.1µM*
CC(OC(=O)C1=NN(c2ccccc2)C(=O)CC1)C(=O)NC1CCCCC1C (stereo not drawn)	-3.1%	x	-2.5	x	-5.8	8.0%
SMILES	TDP1 cell noCPT	RORg inh	LDHA block	VP16 counter	IL1B secr inh	DT40 TDP1 CPT
Cc1ccc(CN2CCN(CC(=O)NC3CCC(C(C)(C)C)CC3)CC2)o1 (stereo not drawn)	x	x	3.8	x	x	x
Cc1ccc(Nc2c(N)c(=O)oc3ccccc23)cc1	25.9µM*	u	11.6	-24.5%	0.8	u
COc1cc2oc3ccc(C#Cc4ccccn4)cc3c(=O)c2cc1OC	23.1µM*	x	-11.0	x	0.0	u
Cc1ccc(CNc2nc(NCC3CC3)nc3ccsc23)c(C)c1	10.3µM*	x	-1.7	x	-18.9	9.2µM*
Cc1ccccc1Cn1nc(C)c(NC(=O)c2noc3c2CCc2ccccc2-3)c1C	13µM*	u	-0.2	u	-5.8	20.6µM*
Cc1ccc(S(=O)(=O)N(C)c2ccc(OC(C)C(=O)N(C)c3ccccc3)cc2)cc1 (stereo not drawn)	18.4µM*	x	-2.9	x	6.4	14.6µM*
Cc1onc(-c2c(F)cccc2Cl)c1C(=O)Oc1ccccc1	13µM*	x	-0.7	x	13.3	u
CC(=O)Nc1cccc(NC(=O)CSc2ncc(C(=O)Nc3ccccc3)c(=O)n2C)c1	8.2µM*	x	-6.3	x	-100.1*	5.8µM*
C1CCCN(CCNC2CCCC2)CC1	x	x	6.2	x	x	x
CCC1Oc2ccccc2N(CC(=O)NCCC2=CCCCC2)C1=O (stereo not drawn)	25.9µM*	39.3%	-0.4	3.3%	-17.4	16.4µM*
CCOc1ccc(C(C)NC(=O)Cc2nc(-c3cccs3)oc2C)cc1OCC (stereo not drawn)	x	x	-11.7	x	x	x
Cc1nn(C)c2c1c(-c1ccccc1)cc(=O)n2Cc1ccc(F)cc1	u	x	0.6	x	x	16.4µM*
COc1cc(Cl)c(C)cc1NC(=O)c1cc(=O)n2c(nc3ccccc32)s1	x	x	-0.6	x	x	x
O=C(NCCc1ccc(Cl)cc1)C12CC3CC(CC(Cl)(C3)C1)C2	x	x	1.0	x	x	x
CCn1c(-c2cccn(Cc3ccc(Cl)cc3Cl)c2=O)n[nH]c1=S	u	10µM*	-9.6	-16.8%	48.8	-0.1%
O=C(CSCc1ccc(F)cc1)N1CCc2c([nH]c3ccccc23)C1c1ccc(Cl)cc1 (stereo not drawn)	u	x	0.7	x	x	u
FC(F)(F)c1nc(-c2cccnc2)ncc1-c1nnnn1-c1ccccc1	16.4µM*	31.3%	-5.1	-7.4%	-11.5	u
N#Cc1cccnc1N1CCN(C(C(=O)O)c2c[nH]c3ccc(Cl)cc23)CC1 (stereo not drawn)	x	x	-2.7	x	x	x
N#CC1=C(N)c2ccccc2CC12CCCCC2	u	5.1%	-1.6	-1.9%	-52.4*	u
COc1cccc2cc(-c3cc(=O)oc4ccc(OS(C)(=O)=O)cc34)oc12	x	x	11.3	x	x	x
O=C1C(=O)c2ccccc2C(O)=C1C1CCC(c2ccc(Cl)cc2)CC1 (stereo not drawn)	2.31µM*!	12.6µM*	-7.5	5.01µM*	4.8	u
CC(Sc1nc(CN2CCOCC2)nc2ccccc12)C(=O)Nc1cccc(F)c1 (stereo not drawn)	x	x	-10.2	x	x	x
